Source: PubChem
Sampled rows, rich in hits. Any-hit rate of the full collection: about 5.8%.
Gal4-VP16 FLuc: VP16 counterscreen qHTS for inhibitors of ROR gamma transcriptional activity; Drosophila S2 Gal4-VP16 UAS-luciferase, luminescence, 20 h; Potency, µM (highest dose often 53.6 µM), without a hit: top-dose activity, negative = inhibition, hits mostly inhibitors; 310,000 tested, 3.5% active; AID 2546, 2010;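 further: Gal4-VP16 expression switched on by copper sulfate through the metallothionein promoter; potency means the concentration at half of the fitted maximal effect; on the % scale 0 is the no-effect control and ±100 the full control effect; nearly all actives have a fitted effect of over 50% in size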
TRPV1 ag: HTS Assay for Compounds that Act as Agonists of the Vanilloid Receptor 1 | TRPV1-expressing cells, Fluo-8 calcium influx, agonist mode | activation, % at 8.33 µM | 320,000 tested, 0.19% active | AID 540275, 2011; in the data active means activation above about 80%; inconclusive means between about 30% and that limit; further: 0% is about no effect
Target sequence (Q8NER1 whole entry, looked up): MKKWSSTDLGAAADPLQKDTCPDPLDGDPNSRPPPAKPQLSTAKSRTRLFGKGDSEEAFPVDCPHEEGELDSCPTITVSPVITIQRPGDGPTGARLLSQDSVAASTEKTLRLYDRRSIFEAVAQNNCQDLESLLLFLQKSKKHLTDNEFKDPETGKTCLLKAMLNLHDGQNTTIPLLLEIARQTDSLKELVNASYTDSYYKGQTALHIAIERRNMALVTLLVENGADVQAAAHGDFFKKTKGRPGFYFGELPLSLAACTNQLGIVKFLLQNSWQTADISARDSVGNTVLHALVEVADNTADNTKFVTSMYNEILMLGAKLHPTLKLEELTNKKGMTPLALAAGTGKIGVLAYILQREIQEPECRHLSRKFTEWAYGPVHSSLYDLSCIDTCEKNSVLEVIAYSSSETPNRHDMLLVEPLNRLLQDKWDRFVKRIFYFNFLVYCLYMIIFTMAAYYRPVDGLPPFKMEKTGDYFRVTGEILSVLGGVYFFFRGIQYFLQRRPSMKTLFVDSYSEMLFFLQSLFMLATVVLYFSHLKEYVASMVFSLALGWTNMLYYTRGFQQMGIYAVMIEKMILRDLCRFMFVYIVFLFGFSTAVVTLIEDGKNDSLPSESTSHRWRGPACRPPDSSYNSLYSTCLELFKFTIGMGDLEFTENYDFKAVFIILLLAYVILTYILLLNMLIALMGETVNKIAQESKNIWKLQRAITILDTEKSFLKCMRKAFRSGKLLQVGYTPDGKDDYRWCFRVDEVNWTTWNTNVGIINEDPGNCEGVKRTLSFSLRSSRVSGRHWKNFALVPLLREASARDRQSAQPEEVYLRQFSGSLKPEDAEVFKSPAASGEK
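Fluo-8 calcium influx in TRPV1-expressing cells, kinetic read (ex 480/em 520 nm). Compound added and read 3 min for agonist activity, followed by capsaicin at EC20 final and 2 min further read for enhancement.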
TRPV1 potentiator: HTS Assay for Compounds that Act as Potentiators of the Vanilloid Receptor 1 | Transient receptor potential cation channel subfamily V member 1 (Homo sapiens), Q8NER1 | TRPV1-expressing cells, Fluo-8 calcium influx, capsaicin EC20 potentiation | potentiation, % at 8.33 µM | 320,000 tested, 0.02% active; in the data active means potentiation above about 80%; inconclusive means between about 30% and that limit; further: 0% is about no effect
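Fluo-8 calcium influx in TRPV1-expressing cells, kinetic read (ex 480/em 520 nm). Compound added and read 3 min for agonist activity, followed by capsaicin at EC20 final and 2 min further read for enhancement.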
uPA surface inh: qHTS for Inhibitors of Cell Surface uPA Generation; cell surface uPA generation assay, qHTS; Potency, µM (series often up to 38.3 µM), for the others: top-dose activity change, negative = inhibition, hits mostly inhibitors; 330,000 tested, 0.31% active; AID 540303, 2011; active means well fitted inhibition curve with a large enough effect; inconclusive means small, poorly fitted or top-dose-only effect; inactive means no such curve, though single readings can be large or run the other way; tested in mouse RAW 264.7 cells; further: potency means the concentration at half of the fitted maximal effect; on the % scale 0 is the no-effect control and ±100 the full control effect; nearly all actives have a fitted effect of over 55% in size
RORgamma inh: qHTS for inhibitors of ROR gamma transcriptional activity. Drosophila S2 Gal4-RORgamma UAS-luciferase reporter, 20 h. Nuclear receptor ROR-gamma (Mus musculus), P51450. 310,000 tested, 5.4% active. Potency, µM (highest dose often 53.6 µM), inactives show top-dose activity change, negative = inhibition, actives largely listed as inhibitors; further: potency means the concentration at half of the fitted maximal effect; on the % scale 0 is the no-effect control and ±100 the full control effect; nearly all actives have a fitted effect of over 60% in size
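Luciferase reporter read in Schneider cells carrying Gal4-RORγ (mouse) and UAS-Photinus luciferase; cells given compound 1 h before 700 uM copper sulfate induction, then incubated 20 h at ambient temperature.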
Active calls of the source: *; ? = inconclusive; / = no result shown; ! = a repeat was not active; [ ] = dose if it differs, or a comment. Unless noted, the call rests on the fitted dose curve; in most records, active means well fitted curve in the direction sought with a large enough effect; inconclusive means small, poorly fitted or top-dose-only effect, or another doubt; inactive means no such curve, though single readings can be large; an effect the other way counts as inactive or inconclusive.

SMILES	Gal4-VP16 FLuc	TRPV1 ag	TRPV1 potentiator	uPA surface inh	RORgamma inh
COc1cccc(Cn2c(=O)c(-c3cccs3)nc3cnc(N4CCOCC4)nc32)c1	-6%	/	/	/	24%
CCCCCCOC(=O)C(C#N)c1nc2ccccc2nc1N1CCOCC1 (stereo unspecified)	1%	-2	-3	-5%	-32%
CC1CCC2C(C)C3C(CC4[C@@H]5CC=C6C[C@@H](O)CC[C@]6(C)C5CC[C@]34C)N2C1 (stereo partly specified)	-5%	/	/	/	-22%
Cc1cc2ncc(-c3ccc(Cl)cc3)c(N)n2n1	?	-4	6	3.5µM*	?
CN(C(=O)c1cc2n(n1)C(C(F)(F)F)CC(c1ccco1)N2)c1ccccc1 (stereo unspecified)	21%	-1	5	4%	16%
O=C1/C(=C/c2ccccc2)Oc2ccccc21	-3%[10 µM]	/	/	/	5%[10 µM]
Cc1cc(Cl)ccc1C(=O)C1CCCN(C(=O)c2cnsn2)C1 (stereo unspecified)	-8%	14	-13	9%	38%
O=C(CSc1nnc(C2CC2)n1CC1CCCO1)Nc1ccc(Cl)cc1 (stereo unspecified)	4%	-1	6	-1%	26%
CCCC[C@@H]1C[C@H]1C(NC(=O)c1ccccc1)c1ccccc1C(F)(F)F (stereo partly specified)	-7%	/	/	/	?
Cn1cnc([N+](=O)[O-])c1Oc1cccc(O)c1	13µM*	1	-7	-6%	-30%
Cc1cc(NCCN2CCOCC2)n2nc(C)c(-c3ccccc3)c2n1	10µM*	16	28	9%	8.9µM*
CCC1=C2CC[C@H]3C(=O)NC(=O)[C@H]3[C@H]2[C@@]2(C)C(=O)N(CC3CC3)C(=O)N2C1=O	2%	/	/	/	-8%
COc1ccc2nc(-c3ccc(N(C)C)cc3)sc2c1	5µM*	/	/	/	0.63µM*
Cc1csc(NC(=O)c2cc3c(s2)CCCCC3)n1	4µM*	?	-19	-20%	2.8µM*
CCc1cc2c(N3CCCCC3)ncnc2s1	35µM*	-3	14	3%	?
CC(C)C[C@@H](CC(=O)N[C@H](CC(=O)N[C@@H]1CCNC[C@H]1C(=O)N[C@H](CC(=O)N[C@@H](CCC(=O)O)CC(=O)O)Cc1ccccc1)C(C)C)NC(=O)[C@@H]1CCCC[C@H]1N	-1%	/	/	/	23%
COCCn1c(C)cc(C(=O)COC(=O)c2ccccc2Br)c1C	?	7	-17	2.5µM*	-41%
CCNS(=O)(=O)c1ccc(C)cc1	3%	/	/	/	-3%
CCC1CCCCN1S(=O)(=O)c1ccc(C(=O)Nc2nnc(-c3ccccc3Cl)o2)cc1 (stereo unspecified)	0.0079µM*	2	25	-2%	0.28µM*
Cc1nc(-c2coc3cc(OCC(=O)O)ccc3c2=O)cs1	6.3µM*	-7	25	/	7.1µM*
CC(C)Cc1nnc(NC(=O)CC(=O)Nc2ccccc2C(=O)O)s1	11%	0	18	-10%	20%
Cc1cc(-c2nc3ccccc3s2)ccc1N	/	/	/	-10%	/
S=c1nc(-c2ccc(Cl)cc2)[nH][nH]1	-23%	-3	9	0%	8.9µM*
COc1ccc(NC(=S)Nc2ccccn2)cc1	7.1µM*	1	2	-6%	2.8µM*
COC(=O)/C=C1\S/C(=N/N=C/c2ccco2)NC1=O	-16%[10 µM]	2	8	-10%	7.1µM*
SMILES	Gal4-VP16 FLuc	TRPV1 ag	TRPV1 potentiator	uPA surface inh	RORgamma inh
CSc1nc(N)nc2c1ncn2CC(=O)Nc1ccc(C)c(C)c1	/	/	/	-28%	/
CCC1CCCCN1CCCNC(=O)C1CCN(Cc2nc(-c3ccc(Cl)cc3)oc2C)CC1 (stereo unspecified)	-12%	3	7	10µM*	-11%
CCOc1ccc(C2NC(=O)C(C#N)=C(S)N2c2ccc(C)cc2)cc1OC (stereo unspecified)	?	-2	21	-2%	14µM*
CCC(=O)OCCNc1cc(Sc2nccn2C)c2nonc2c1[N+](=O)[O-]	4µM*	1	-4	8%	4.5µM*
COc1ccc(/C=C2\C(=O)NC(=S)N2C(=O)c2ccc(C)cc2)cc1	?	0	3	3%	22µM*
CC(C)(C)C(=O)/C(=C\c1ccc([N+](=O)[O-])cc1)n1cncn1	4.5µM*	2	-2	/	2.2µM*
COc1ccc(-n2c(=S)[nH]c3cc(C(=O)Nc4ccc(C)c(F)c4)ccc3c2=O)c(OC)c1	13µM*	?	2	-16%	5µM*
COc1ccc(Cl)cc1-c1n[nH]c(=S)n1C	2%	2	-5	8%	?
CCc1cc(C(=O)Nc2ncccc2O)sc1C	10µM*	15	-9	24%	7.9µM*
CCOC(=O)Cc1csc(NC(=O)Cc2ccc([N+](=O)[O-])cc2)n1	1%	-2	13	2%	1%
O=[N+]([O-])c1cc(S(=O)(=O)N2CCCC2)ccc1O	3%	0	23	-1%	5%
CN(C)c1ccc(/C=N/N=C/c2ccccc2O)cc1	?	1	-1	4%	7.9µM*
COc1ccc(CN(C)CC(=O)Nc2ccc(Cl)cc2C(F)(F)F)c(OC)c1	-3%	6	0	8%	12%
Cc1ccc(C)c(NC(=O)CSc2n[nH]c(-c3ccccn3)n2)c1	?	2	2	-15%	6.3µM*
Cc1cccc(-c2nnc(-c3ccc4ccccc4c3)o2)c1	/	/	/	-9%	/
COc1cccc(-c2cc(C(=O)N/N=C/c3ccco3)c3ccccc3n2)c1	7.1µM*	-3	-1	-8%	3.2µM*
Cc1ccc(Cl)cc1NC(=S)N(CCCN1CCN(C)CC1)Cc1ccco1	-4%	2	1	-5%	-3%
COc1ccc(CN(C(=O)CSc2nnc(-c3ccccc3F)o2)c2ccc(F)cc2)cc1	/	?	1	0%	7%[0.365 µM]
COc1ccc(NC(=S)Nc2ncccc2C)cc1OC	?	-5	1	-6%	6.3µM*
c1ccc(-c2cn3nc(-c4ccccc4)sc3n2)cc1	/	/	/	-3%	/
O=C1CCC=C1C(O)c1ccc(Cl)cc1 (stereo unspecified)	-21%	/	/	/	10%
Cc1cc(N2CCCC(C(=O)Nc3ccc4c(c3)CCC4)C2)n2ncnc2n1 (stereo unspecified)	-4%	93*	10	/	?
N#C/C(=C/c1ccc(N2CCCCC2)o1)c1cccc(F)c1	10µM*	?	10	/	7.1µM*
CC[C@H](C)[C@H](NC(=O)[C@H](CC(C)C)NC(=O)[C@@H](N)CO)C(=O)NCC(=O)N[C@@H](CCCCN)C(=O)N[C@H](C(=O)O)C(C)C	-5%	/	/	/	3%
C=CCN(CC=C)S(=O)(=O)c1ccc(NC(=S)NC(=O)/C=C/c2ccccc2)cc1	-20%	-1	2	-7%	2.5µM*
O=C1CC(c2ccco2)CC2=C1C(c1cccnc1)n1nc(C(F)(F)F)nc1N2 (stereo unspecified)	/	8	-10	/	/
